Reference: the supplement of paper PMC10849652
About 8,800 targets were measured; listed, in parts, are those with a hit and a random draw of the rest. About 0.5% of all pairs of compound and target were hits.

Each target was assayed with C1=CC2=C(C=CC(=C2)/C=C\3/C(=O)NC(=NCC4=CC=CS4)S3)N=C1 (assay: log2 fold change, soluble protein after heating vs DMSO (PISA); higher = thermal stabilisation; K562 lysate, 10 uM; active = over 0.2 and 3.5 SD of the protein, either way, in both replicates (recomputed)).
How it was run: (§1)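 Soluble protein was defined as the supernatant remaining after 21,000xg for 90 min, following pooling of heated aliquots and adjustment to 0.5% NP-40 at 4°C. Before that, crude K562 extract at 1 mg/mL protein in PBS pH 7.4 with 1 mM MgCl2 was treated with 10 μM compound for 30 min and heated for 3 min across 48°C-58°C. Quantification used TMTpro 16plex LC-MS/MS with channel sums equalised, and values are log-two fold changes in thermal stability relative to solvent controls from duplicates.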

Chain of UniProt O43592 (O43592 whole entry, looked up): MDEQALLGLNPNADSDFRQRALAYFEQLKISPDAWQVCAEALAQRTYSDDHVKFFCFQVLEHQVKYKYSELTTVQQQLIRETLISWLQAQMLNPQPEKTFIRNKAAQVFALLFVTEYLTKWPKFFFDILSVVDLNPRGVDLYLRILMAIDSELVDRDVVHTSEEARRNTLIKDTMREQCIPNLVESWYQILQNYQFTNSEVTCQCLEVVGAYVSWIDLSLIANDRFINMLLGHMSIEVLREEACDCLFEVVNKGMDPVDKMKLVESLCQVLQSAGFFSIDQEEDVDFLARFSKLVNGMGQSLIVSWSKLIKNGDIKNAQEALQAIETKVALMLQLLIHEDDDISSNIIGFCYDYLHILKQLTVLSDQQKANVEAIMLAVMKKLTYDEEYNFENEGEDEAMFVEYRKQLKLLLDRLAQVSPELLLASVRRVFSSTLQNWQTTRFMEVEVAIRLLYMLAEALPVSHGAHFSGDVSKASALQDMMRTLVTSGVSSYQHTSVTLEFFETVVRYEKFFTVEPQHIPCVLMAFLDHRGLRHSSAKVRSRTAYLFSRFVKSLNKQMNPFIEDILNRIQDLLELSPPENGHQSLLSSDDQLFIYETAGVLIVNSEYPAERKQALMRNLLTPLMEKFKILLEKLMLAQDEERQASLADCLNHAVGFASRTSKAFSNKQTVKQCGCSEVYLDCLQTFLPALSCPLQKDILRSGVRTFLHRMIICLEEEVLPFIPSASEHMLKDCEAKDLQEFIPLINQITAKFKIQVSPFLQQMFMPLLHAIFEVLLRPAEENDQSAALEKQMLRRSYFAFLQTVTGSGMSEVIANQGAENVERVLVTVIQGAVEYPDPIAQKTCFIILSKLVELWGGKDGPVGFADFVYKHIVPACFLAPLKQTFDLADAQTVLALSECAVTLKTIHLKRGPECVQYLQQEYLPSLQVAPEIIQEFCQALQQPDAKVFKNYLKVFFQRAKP
Chain of UniProt Q7Z739 (Q7Z739 whole entry, looked up): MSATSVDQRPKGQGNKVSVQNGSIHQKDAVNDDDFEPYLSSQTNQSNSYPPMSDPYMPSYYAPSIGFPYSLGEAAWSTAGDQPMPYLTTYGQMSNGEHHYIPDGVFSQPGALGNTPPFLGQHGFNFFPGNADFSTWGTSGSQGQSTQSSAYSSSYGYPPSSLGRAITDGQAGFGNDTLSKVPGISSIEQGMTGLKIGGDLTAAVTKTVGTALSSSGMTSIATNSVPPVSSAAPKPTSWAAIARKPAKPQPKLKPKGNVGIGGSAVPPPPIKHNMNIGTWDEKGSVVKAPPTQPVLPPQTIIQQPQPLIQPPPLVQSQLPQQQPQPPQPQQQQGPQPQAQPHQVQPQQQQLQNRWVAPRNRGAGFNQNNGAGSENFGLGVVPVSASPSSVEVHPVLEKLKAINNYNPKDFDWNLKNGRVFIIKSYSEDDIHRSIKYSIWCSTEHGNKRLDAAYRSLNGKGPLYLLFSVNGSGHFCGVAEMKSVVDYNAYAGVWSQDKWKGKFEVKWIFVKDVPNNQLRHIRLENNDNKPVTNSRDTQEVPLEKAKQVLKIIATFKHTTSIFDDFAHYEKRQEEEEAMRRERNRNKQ
Chain of UniProt Q9P253 (Q9P253 whole entry, looked up): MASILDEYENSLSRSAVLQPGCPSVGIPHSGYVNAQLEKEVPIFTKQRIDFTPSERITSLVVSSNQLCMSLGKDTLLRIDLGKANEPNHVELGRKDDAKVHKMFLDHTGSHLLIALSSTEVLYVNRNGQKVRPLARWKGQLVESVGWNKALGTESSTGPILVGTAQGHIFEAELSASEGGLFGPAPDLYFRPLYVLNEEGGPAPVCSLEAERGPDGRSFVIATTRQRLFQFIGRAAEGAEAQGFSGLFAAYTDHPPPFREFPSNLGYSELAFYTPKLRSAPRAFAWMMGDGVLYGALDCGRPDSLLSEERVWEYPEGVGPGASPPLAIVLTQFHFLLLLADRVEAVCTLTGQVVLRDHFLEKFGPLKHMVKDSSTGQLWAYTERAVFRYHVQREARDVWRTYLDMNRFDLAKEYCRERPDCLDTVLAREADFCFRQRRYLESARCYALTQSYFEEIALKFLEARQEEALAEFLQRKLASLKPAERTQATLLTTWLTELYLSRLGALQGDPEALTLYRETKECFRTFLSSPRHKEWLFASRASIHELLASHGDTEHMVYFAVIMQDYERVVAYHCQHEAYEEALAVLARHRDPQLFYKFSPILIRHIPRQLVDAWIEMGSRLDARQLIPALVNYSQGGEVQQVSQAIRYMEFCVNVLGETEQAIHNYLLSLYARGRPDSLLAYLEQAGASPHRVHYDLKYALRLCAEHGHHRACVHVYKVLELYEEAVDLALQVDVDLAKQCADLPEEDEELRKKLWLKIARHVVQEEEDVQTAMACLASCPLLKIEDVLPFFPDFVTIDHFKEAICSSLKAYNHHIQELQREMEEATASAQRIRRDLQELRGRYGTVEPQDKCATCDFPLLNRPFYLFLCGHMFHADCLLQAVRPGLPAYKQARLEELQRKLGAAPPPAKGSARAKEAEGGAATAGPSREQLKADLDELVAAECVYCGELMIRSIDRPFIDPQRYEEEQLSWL
Chain of UniProt Q5T200 (Q5T200 whole entry, looked up): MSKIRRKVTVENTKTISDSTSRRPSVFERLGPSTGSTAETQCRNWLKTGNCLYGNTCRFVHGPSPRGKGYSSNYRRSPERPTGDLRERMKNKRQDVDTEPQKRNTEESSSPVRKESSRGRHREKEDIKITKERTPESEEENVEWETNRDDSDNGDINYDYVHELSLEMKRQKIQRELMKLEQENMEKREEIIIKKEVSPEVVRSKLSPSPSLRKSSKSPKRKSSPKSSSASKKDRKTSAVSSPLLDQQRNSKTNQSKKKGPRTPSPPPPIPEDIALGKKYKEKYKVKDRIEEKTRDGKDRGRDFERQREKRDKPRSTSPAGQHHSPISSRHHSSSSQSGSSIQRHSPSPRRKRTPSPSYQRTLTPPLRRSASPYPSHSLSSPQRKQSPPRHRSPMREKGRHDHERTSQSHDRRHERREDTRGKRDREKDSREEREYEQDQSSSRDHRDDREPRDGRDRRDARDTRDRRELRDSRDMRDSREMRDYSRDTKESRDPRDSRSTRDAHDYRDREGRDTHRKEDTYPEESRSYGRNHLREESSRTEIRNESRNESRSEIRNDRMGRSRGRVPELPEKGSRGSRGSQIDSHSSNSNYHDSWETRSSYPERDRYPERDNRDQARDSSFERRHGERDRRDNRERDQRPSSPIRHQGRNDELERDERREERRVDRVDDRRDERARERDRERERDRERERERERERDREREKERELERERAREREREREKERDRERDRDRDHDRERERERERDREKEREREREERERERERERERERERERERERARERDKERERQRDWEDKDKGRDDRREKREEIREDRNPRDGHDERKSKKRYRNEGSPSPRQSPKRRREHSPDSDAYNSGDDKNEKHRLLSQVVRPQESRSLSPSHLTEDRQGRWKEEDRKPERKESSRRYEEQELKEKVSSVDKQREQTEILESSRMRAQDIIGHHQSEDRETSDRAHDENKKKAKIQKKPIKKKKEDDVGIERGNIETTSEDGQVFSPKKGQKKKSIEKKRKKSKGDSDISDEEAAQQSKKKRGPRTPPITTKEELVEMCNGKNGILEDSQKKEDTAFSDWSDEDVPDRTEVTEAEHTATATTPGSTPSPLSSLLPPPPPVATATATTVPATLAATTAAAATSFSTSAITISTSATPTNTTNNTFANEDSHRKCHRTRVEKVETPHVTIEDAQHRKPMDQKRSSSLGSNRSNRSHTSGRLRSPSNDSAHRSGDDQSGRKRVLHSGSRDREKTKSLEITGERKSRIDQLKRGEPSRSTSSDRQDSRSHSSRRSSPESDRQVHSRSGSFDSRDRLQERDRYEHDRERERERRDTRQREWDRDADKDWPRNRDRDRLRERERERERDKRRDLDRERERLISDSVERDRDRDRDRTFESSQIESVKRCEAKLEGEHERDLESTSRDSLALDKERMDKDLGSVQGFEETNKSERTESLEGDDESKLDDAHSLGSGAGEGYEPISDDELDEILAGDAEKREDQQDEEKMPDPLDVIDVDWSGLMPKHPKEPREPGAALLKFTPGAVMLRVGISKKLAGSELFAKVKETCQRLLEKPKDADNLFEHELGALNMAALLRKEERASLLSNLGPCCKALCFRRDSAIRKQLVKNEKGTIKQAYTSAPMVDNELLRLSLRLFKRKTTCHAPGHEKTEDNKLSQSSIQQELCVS
Chain of UniProt Q9HCS7 (Q9HCS7 whole entry, looked up): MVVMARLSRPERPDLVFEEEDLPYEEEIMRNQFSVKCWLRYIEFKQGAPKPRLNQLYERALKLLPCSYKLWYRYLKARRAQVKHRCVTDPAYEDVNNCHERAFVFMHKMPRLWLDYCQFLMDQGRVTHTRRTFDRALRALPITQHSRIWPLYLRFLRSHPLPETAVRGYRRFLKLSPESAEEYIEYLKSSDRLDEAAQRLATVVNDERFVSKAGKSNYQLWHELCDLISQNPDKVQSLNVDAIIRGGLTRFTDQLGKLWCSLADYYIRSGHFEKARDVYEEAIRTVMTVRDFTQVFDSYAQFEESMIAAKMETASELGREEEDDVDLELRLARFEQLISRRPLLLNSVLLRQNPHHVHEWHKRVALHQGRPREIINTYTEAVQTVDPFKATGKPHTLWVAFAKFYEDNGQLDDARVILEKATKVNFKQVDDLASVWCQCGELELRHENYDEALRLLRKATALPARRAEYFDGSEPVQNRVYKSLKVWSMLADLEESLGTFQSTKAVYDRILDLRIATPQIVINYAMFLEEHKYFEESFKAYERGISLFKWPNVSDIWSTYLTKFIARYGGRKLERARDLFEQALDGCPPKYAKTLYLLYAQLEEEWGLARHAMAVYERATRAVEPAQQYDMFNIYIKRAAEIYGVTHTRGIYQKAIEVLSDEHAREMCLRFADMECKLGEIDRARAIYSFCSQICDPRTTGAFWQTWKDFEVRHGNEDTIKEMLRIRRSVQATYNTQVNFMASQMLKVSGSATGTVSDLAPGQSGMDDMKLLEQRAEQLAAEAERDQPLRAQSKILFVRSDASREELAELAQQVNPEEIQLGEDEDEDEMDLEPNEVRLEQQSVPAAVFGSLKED

Target	log2 fold change
USP9X (UniProt Q93008)	0.015 (inactive)
ZMYM1 (UniProt Q5SVZ6)	0.021 (inactive)
ZNF598 isoform 3 (UniProt Q86UK7)	-0.007 (inactive)
VAV1 (UniProt P15498)	0.001 (inactive)
WDR7 (UniProt Q9Y4E6)	-0.059 (inactive)
VPS11 (UniProt Q9H270)	0.034 (inactive)
ZNF318 (UniProt Q5VUA4)	-0.015 (inactive)
VAC14 (UniProt Q08AM6)	0.032 (inactive)
VPS41 (UniProt P49754)	0.062 (inactive)
ZNHIT6 (UniProt Q9NWK9)	0.024 (inactive)
ZZEF1 (UniProt O43149)	0.019 (inactive)
VPS16 (UniProt Q9H269)	0.024 (inactive)
ZHX1 (UniProt Q9UKY1)	0.051 (inactive)
ZC3H13 (UniProt Q5T200)	-0.027 (inactive)
VRK1 (UniProt Q99986)	0.049 (inactive)
VPS54 (UniProt Q9P1Q0)	-0.117 (inactive)

Target	log2 fold change
WDR45 isoform 2 (UniProt Q9Y484)	-0.001 (inactive)
XAB2 (UniProt Q9HCS7)	0.076 (inactive)
YTHDF3 (UniProt Q7Z739)	-0.029 (inactive)
XPO6 (UniProt Q96QU8)	0.031 (inactive)
WRB (UniProt O00258)	0.002 (inactive)
XPOT (UniProt O43592)	-0.003 (inactive)
VPS18 (UniProt Q9P253)	-0.021 (inactive)
WDR3 (UniProt Q9UNX4)	-0.012 (inactive)
USP8 (UniProt P40818)	-0.004 (inactive)
ZFPM1 (UniProt Q8IX07)	-0.041 (inactive)
VRK2 (UniProt Q86Y07)	-0.058 (inactive)
WDR91 (UniProt A4D1P6)	0.038 (inactive)
WDR20 isoform 7 (UniProt Q8TBZ3)	0.04 (inactive)
YRDC (UniProt Q86U90)	-0.018 (inactive)
UQCRC2 (UniProt P22695)	-0.005 (inactive)

The targets below were run with C1=CC2=NC=CN=C2C=C1/C=C/3\C(=O)NC(=O)S3 in the same assay as above.
How it was run: as §1

Target	log2 fold change
USP9X (UniProt Q93008)	0.014 (inactive)
ZMYM1 (UniProt Q5SVZ6)	0.007 (inactive)
ZNF598 isoform 3 (UniProt Q86UK7)	-0.045 (inactive)
VAV1 (UniProt P15498)	-0.043 (inactive)
WDR7 (UniProt Q9Y4E6)	-0.001 (inactive)
VPS11 (UniProt Q9H270)	0.014 (inactive)
ZNF318 (UniProt Q5VUA4)	-0.078 (inactive)
VAC14 (UniProt Q08AM6)	0.024 (inactive)
VPS41 (UniProt P49754)	-0.003 (inactive)
ZNHIT6 (UniProt Q9NWK9)	-0.007 (inactive)
ZZEF1 (UniProt O43149)	-0.012 (inactive)
VPS16 (UniProt Q9H269)	-0.03 (inactive)
ZHX1 (UniProt Q9UKY1)	-0.027 (inactive)
ZC3H13 (UniProt Q5T200)	-0.071 (inactive)
VRK1 (UniProt Q99986)	0.015 (inactive)
VPS54 (UniProt Q9P1Q0)	0.213 (inactive)

Target	log2 fold change
WDR45 isoform 2 (UniProt Q9Y484)	0.06 (inactive)
XAB2 (UniProt Q9HCS7)	0.093 (inactive)
YTHDF3 (UniProt Q7Z739)	0.089 (inactive)
XPO6 (UniProt Q96QU8)	-0.012 (inactive)
WRB (UniProt O00258)	-0.009 (inactive)
XPOT (UniProt O43592)	0.032 (inactive)
VPS18 (UniProt Q9P253)	-0.016 (inactive)
WDR3 (UniProt Q9UNX4)	0.027 (inactive)
USP8 (UniProt P40818)	-0.034 (inactive)
ZFPM1 (UniProt Q8IX07)	0.005 (inactive)
VRK2 (UniProt Q86Y07)	-0.056 (inactive)
WDR91 (UniProt A4D1P6)	-0.034 (inactive)
WDR20 isoform 7 (UniProt Q8TBZ3)	-0.117 (inactive)
YRDC (UniProt Q86U90)	-0.021 (inactive)
UQCRC2 (UniProt P22695)	-0.019 (inactive)

The targets below were run with C1=CC=C(C=C1)C2=NC(=C(N2)C3=CC=NC=C3)C4=CC(=C(C=C4)Cl)O in the same assay as above.
How it was run: as §1

Target	log2 fold change
USP9X (UniProt Q93008)	0.003 (inactive)
ZMYM1 (UniProt Q5SVZ6)	-0.036 (inactive)
ZNF598 isoform 3 (UniProt Q86UK7)	0.006 (inactive)
VAV1 (UniProt P15498)	0.037 (inactive)
WDR7 (UniProt Q9Y4E6)	-0.005 (inactive)
VPS11 (UniProt Q9H270)	0.011 (inactive)
ZNF318 (UniProt Q5VUA4)	0.003 (inactive)
VAC14 (UniProt Q08AM6)	-0.006 (inactive)
VPS41 (UniProt P49754)	0.036 (inactive)
ZNHIT6 (UniProt Q9NWK9)	-0.008 (inactive)
ZZEF1 (UniProt O43149)	-0.009 (inactive)
VPS16 (UniProt Q9H269)	0.048 (inactive)
ZHX1 (UniProt Q9UKY1)	-0.027 (inactive)
ZC3H13 (UniProt Q5T200)	0.075 (inactive)
VRK1 (UniProt Q99986)	0.024 (inactive)
VPS54 (UniProt Q9P1Q0)	-0.044 (inactive)

Target	log2 fold change
WDR45 isoform 2 (UniProt Q9Y484)	-0.008 (inactive)
XAB2 (UniProt Q9HCS7)	0.012 (inactive)
YTHDF3 (UniProt Q7Z739)	-0.183 (inactive)
XPO6 (UniProt Q96QU8)	-0.003 (inactive)
WRB (UniProt O00258)	-0.002 (inactive)
XPOT (UniProt O43592)	-0.011 (inactive)
VPS18 (UniProt Q9P253)	0.051 (inactive)
WDR3 (UniProt Q9UNX4)	-0.015 (inactive)
USP8 (UniProt P40818)	0.014 (inactive)
ZFPM1 (UniProt Q8IX07)	-0.01 (inactive)
VRK2 (UniProt Q86Y07)	0 (inactive)
WDR91 (UniProt A4D1P6)	0.002 (inactive)
WDR20 isoform 7 (UniProt Q8TBZ3)	0.094 (inactive)
YRDC (UniProt Q86U90)	0.036 (inactive)
UQCRC2 (UniProt P22695)	0.01 (inactive)
